Values without a mark were called inactive. Calls come from the whole dose curve.
The compounds below were run against Acetylcholinesterase (Homo sapiens) (UniProt P22303) (assay: Acetylcholinesterase (AChE) small molecule antagonists: enzyme-based qHTS assay (AID 1347397; note: nearly all actives have a fitted effect of over 55% in size)). Conditions: Potency: AChE enzyme activity inhibition; outcome: AChE enzyme activity inhibition; series mostly up to 115 µM; activity change, negative = inhibition: at the top concentration.
Excerpt: National Center for Advancing Translational Sciences [NCATS]
Division of Preclinical Innovation [DPI]
U.S. Environmental Protection Agency [EPA]
National Institutes of Environmental Health Sciences [NIEHS]
National Toxicology Program [NTP]
U.S. Food and Drug Administration [FDA]
Acetylcholinesterase (AChE) is the primary cholinesterase in the body that hydrolyzes a key neurotransmitter, acetylcholine. Inhibition of AChE activity can lead to neurotoxicity. The known inhibitors include organophosphorous pesticides (OP), chemical warfare agents, drugs, and various phytochemicals.
An enzyme-based assay with the recombinant human AChE and Amplite Colormetric acetylcholinesterase assay kit (AAT Bioquest, Sunnyvale, CA) was used to evaluate the chemicals in the Tox21 10K library that inhibit AChE activity. The assay uses 5, 5-dithiobis-(2-nitrobenzoic acid) (DTNB) to quantify the thiocholine produced from the hydrolysis of acetylthiocholine by AChE.
Tox21 Assay Protocol Summary:
For the enzyme-based AChE assay, recombinant human AChE (50 mU/mL) in 4 uL/well was dispensed into black, clear-bottom 1536-well plates using a Multidrop Combi dispenser (Thermo Scientific, MA). Then, 23 nL of compound or DMSO (vehicle control) was transferred into the assay plates by a Pintool Station (Wako Automation, CA). The plates were incubated for 30 min at room temperature, followed by the addition of 4 uL of colorimetric detection cocktail solution (DTNB, acetylthiocholine) into each well using a Flying Reagent Dispenser (Beckman Coulter, CA) and then 10 min incubation at room temperature.
% is set by controls: 0 for no effect and ±100 for the full control effect.

Sequence of Acetylcholinesterase (Homo sapiens) (P22303 whole entry, looked up): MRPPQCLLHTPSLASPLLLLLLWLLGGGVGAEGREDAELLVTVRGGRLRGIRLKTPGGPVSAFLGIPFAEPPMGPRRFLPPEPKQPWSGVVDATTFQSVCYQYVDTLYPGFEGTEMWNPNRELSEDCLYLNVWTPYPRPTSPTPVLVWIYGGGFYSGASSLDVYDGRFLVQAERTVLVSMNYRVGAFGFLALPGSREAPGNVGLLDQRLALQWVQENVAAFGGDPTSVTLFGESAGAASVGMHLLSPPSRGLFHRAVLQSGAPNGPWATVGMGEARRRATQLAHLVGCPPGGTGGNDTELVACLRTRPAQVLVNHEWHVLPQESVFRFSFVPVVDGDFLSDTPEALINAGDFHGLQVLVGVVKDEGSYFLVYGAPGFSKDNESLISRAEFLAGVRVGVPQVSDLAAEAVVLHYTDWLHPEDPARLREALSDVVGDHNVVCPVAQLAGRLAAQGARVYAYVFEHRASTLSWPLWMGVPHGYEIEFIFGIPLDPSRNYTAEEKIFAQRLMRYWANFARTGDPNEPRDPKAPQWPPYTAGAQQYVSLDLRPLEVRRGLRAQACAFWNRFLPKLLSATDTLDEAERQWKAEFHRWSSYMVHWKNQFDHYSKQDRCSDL

How did the “activity change, negative = inhibition” value turn out when CCCCCCCCCOC(=O)c1ccccc1C(=O)OCCCCCCCCC was run?
Its value is -3.68%.

For CC(=O)c1cnccn1, which “activity change, negative = inhibition” value is on record?
Its value is -0.903%.

For CCc1nn(CCCN2CCN(c3cccc(Cl)c3)CC2)c(=O)n1CCOc1ccccc1, which “activity change, negative = inhibition” value is on record?
Its value is -3.75% [at 53 µM].

Which “activity change, negative = inhibition” value does the source give for COc1ccc(-c2cc(=S)ss2)cc1 here?
Its value is 0% [at 53 µM].

Nc1ccc(Oc2ccc(N)c(N)c2)cc1 was tested. Which “activity change, negative = inhibition” value did it give?
Its value is -2.92%.

Which activity change, negative = inhibition does the source give for O=S(=O)(O)c1ccc2c(N=Nc3ccc(S(=O)(=O)O)c4ccccc34)c(O)c(S(=O)(=O)O)cc2c1 here?
Its activity change, negative = inhibition is 1.09% [at 10.5 µM].

CCCCCCCCCCCCCCCC was tested. Which “activity change, negative = inhibition” value did it give?
Its value is -0.263%.

O=C(O)c1c(O)c(-c2ccccc2)nc2ccccc12 was tested. Which “activity change, negative = inhibition” value did it give?
Its value is -0.945% [at 53 µM].

How did the “activity change, negative = inhibition” value turn out when Cc1nnc(SCC2=C(C(=O)O)N3C(=O)[C@@H](NC(=O)Cn4cnnn4)[C@H]3SC2)s1 was run?
The value was -0.54% [at 53 µM].

How did the “activity change, negative = inhibition” value turn out when OCCN1CCN(CCCN2c3ccccc3Sc3ccc(Cl)cc32)CC1 was run?
Its value is -4.6% [at 53 µM].

With CC(O)C(C)O (stereo not given) as the compound, how does the “activity change, negative = inhibition” value read?
The value was 2%.

COC(=O)C1=C(C)NC(C)=C(C(=O)OC(C)C)C1c1cccc2nonc12 (stereo not given) was tested. Which “activity change, negative = inhibition” value did it give?
Its value is -1.03% [at 53 µM].

How did the “activity change, negative = inhibition” value turn out when COc1cccc2c1C(=O)c1c(O)c3c(c(O)c1C2=O)C[C@@](O)(C(=O)CO)C[C@@H]3O[C@H]1C[C@H](N)[C@H](O[C@@H]2CCCCO2)[C@H](C)O1 was run?
The value was 3.86% [at 53 µM].

How did the “activity change, negative = inhibition” value turn out when CC(C)OC(=O)c1ccccc1C(=O)OC(C)C was run?
Its value is -0.387%.

CCN(CC)CCCN(c1ccccc1)C1Cc2ccccc2C1 was tested. Which “activity change, negative = inhibition” value did it give?
Its value is -3.24% [at 53 µM].

O=C(O)c1cc(C(=O)O)c(C(=O)O)cc1C(=O)O was tested. Which “activity change, negative = inhibition” value did it give?
The value was 2.84%.

With O/N=C/C=N/O as the compound, how does the “activity change, negative = inhibition” value read?
Its value is -1.42%.

For COC(=O)C1=C(C)NC(C)=C(C(=O)O[C@@H]2CCCN(Cc3ccccc3)C2)[C@@H]1c1cccc([N+](=O)[O-])c1, which “activity change, negative = inhibition” value is on record?
Its value is 0.406% [at 53 µM].

CCCCCCOC(=O)CCC was tested. Which “activity change, negative = inhibition” value did it give?
The value was -0.829%.

How did the “activity change, negative = inhibition” value turn out when COC(=O)Nc1nc2ccc(C(=O)c3ccccc3)cc2[nH]1 was run?
Its value is -2.35% [at 53 µM].

For COc1cc(Cl)c(OC)cc1N, which “activity change, negative = inhibition” value is on record?
The value was 1.55%.

How did the “activity change, negative = inhibition” value turn out when CC/C=C\CCCCO was run?
The value was 0.138%.

For Cc1nc(Nc2ncc(C(=O)Nc3c(C)cccc3Cl)s2)cc(N2CCN(CCO)CC2)n1, which “activity change, negative = inhibition” value is on record?
Its value is -15.6% [at 53 µM].

Which “activity change, negative = inhibition” value does the source give for SC1CCCCC1 here?
Its value is 0.54%.

For [Ca+2], which “activity change, negative = inhibition” value is on record?
Its value is -2.98%.

With C=CC(=O)OCCCl as the compound, how does the “activity change, negative = inhibition” value read?
Its value is 1.34%.

Which “activity change, negative = inhibition” value does the source give for CCOc1cc(N)c(Cl)cc1C(=O)NCC1CN(Cc2ccc(F)cc2)CCO1 (stereo not given) here?
The value was -1.88% [at 53 µM].

CC(=O)CC(c1ccc([N+](=O)[O-])cc1)c1c(O)c2ccccc2oc1=O (stereo not given) was tested. Which “activity change, negative = inhibition” value did it give?
The value was -0.277% [at 53 µM].

For C1C2OC2C2C1C1CC2C2OC12 (stereo not given), which “activity change, negative = inhibition” value is on record?
The value was 0.389%.

How did the “activity change, negative = inhibition” value turn out when CCOC(=O)COc1ccc2c(c1)CC(NCC(O)c1cccc(Cl)c1)CC2 (stereo not given) was run?
Its value is -10.7%.

CC(=O)OCC1=C(C(=O)O)N2C(=O)[C@@H](NC(=O)Cc3cccs3)[C@H]2SC1 was tested. Which “activity change, negative = inhibition” value did it give?
The value was -0.81% [at 53 µM].

Which “activity change, negative = inhibition” value does the source give for CC(C)=CCC[C@H](C)CCO here?
Its value is -0.353%.

Which “activity change, negative = inhibition” value does the source give for Clc1ccc(C(Cn2ccnc2)OCc2ccc(Sc3ccccc3)cc2)c(Cl)c1 (stereo not given) here?
Its value is -0.0361% [at 53 µM].

Cc1nc2n(c(=O)c1CCN1CCC(c3noc4cc(F)ccc34)CC1)CCC[C@H]2O was tested. Which activity change, negative = inhibition did it give?
Its activity change, negative = inhibition is -5.56% [at 23.6 µM].

With C[Si]1(C)O[Si](C)(C)O[Si](C)(C)O1 as the compound, how does the “activity change, negative = inhibition” value read?
Its value is -0.412%.

With O=S(=O)(O)c1cc(S(=O)(=O)O)c2ccc3c(S(=O)(=O)O)cc(S(=O)(=O)O)c4ccc1c2c43 as the compound, how does the activity change, negative = inhibition read?
Its activity change, negative = inhibition is -5.03% [at 23.6 µM].

How did the “activity change, negative = inhibition” value turn out when CC(C)C(=O)OCC(C)(C)C(O)C(C)C (stereo not given) was run?
The value was 0.293%.

With CC(=O)OCC1=C(C(=O)O)N2C(=O)[C@@H](NC(=O)CSc3ccncc3)[C@H]2SC1 as the compound, how does the “activity change, negative = inhibition” value read?
The value was 0% [at 53 µM].

CCOc1ccc(N)c([N+](=O)[O-])c1 was tested. Which “activity change, negative = inhibition” value did it give?
The value was -0.185%.

How did the “activity change, negative = inhibition” value turn out when CN1C[C@H]2c3ccccc3Oc3ccc(Cl)cc3[C@@H]2C1 was run?
Its value is -1.95% [at 53 µM].

Reference: PubChem BioAssay (Tox21)
